Laboratory results from PubChem BioAssay (Tox21).
Inconclusive results are not listed. The source made the active and inactive calls. The call rests on the fitted dose curve; in most records, active means well fitted inhibition curve with a large enough effect in the signal ratio in the repeat runs (not every such curve was filed as active); inconclusive means weak or mixed curves, or effect the other way; inactive means no such curve, though single readings can be large or run the other way; the % refers to the signal ratio.

biological target: Vitamin D3 receptor (Homo sapiens) (UniProt P11473); experiment: qHTS assay to identify small molecule antagonists of the vitamin D receptor (VDR) signaling pathway (AID 743223); settings: VDR-UAS-bla HEK293T, beta-lactamase FRET ratio, 16 h; series mostly up to 61 µM
Outline: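 VDR-bla cells were treated with compound plus 3 nM final 1alpha,25-dihydroxyvitamin D3 for 16 h at 37C. Beta-lactamase reporter read by B/G FRET substrate fluorescence after 2 h at room temperature. qHTS format.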

Sequence of Vitamin D3 receptor (Homo sapiens) (P11473 whole entry, looked up): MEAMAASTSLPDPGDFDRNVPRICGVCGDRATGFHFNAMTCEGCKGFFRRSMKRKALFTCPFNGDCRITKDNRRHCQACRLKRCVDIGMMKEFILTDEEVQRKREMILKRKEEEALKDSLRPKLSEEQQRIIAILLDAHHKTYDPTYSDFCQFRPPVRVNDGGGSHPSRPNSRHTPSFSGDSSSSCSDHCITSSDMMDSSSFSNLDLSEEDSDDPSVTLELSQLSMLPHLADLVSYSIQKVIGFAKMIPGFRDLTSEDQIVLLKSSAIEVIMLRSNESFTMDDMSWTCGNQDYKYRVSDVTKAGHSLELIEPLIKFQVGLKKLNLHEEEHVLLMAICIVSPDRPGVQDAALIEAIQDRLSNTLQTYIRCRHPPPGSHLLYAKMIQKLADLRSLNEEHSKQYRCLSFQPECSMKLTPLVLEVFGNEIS

SMILES	outcome
O=C(O)C(F)(F)C(F)(F)C(F)(F)C(F)(F)C(F)(F)C(F)(F)C(F)(F)C(F)(F)C(F)(F)C(F)(F)F	inactive
CC1(C)[C@H](C=C(Cl)Cl)[C@@H]1C(=O)O[C@@H](C#N)c1cccc(Oc2ccccc2)c1	inactive
COC(=O)C(C)N(C(=O)Cc1ccccc1)c1c(C)cccc1C (stereo not given)	inactive
c1ccc(CN2CCNCC2)cc1	inactive
CC(C)N(CCC(C(N)=O)(c1ccccc1)c1ccccn1)C(C)C (stereo not given)	inactive
O=C(CBr)OCc1ccccc1	inactive
C=CCC1([C@H](C)CCC)C(=O)NC(=O)NC1=O	inactive
C(=NC1CCCCC1)=NC1CCCCC1	inactive
CC1(C)CCC(Cc2ccc(Cl)cc2)C1(O)Cn1cncn1 (stereo not given)	inactive
CCCCN(N=O)C(=N)N[N+](=O)[O-]	inactive
